# PKA-R1A act: PKA-R1A complex activation. AID 504707. activation, % at 11.4 µM. PKA-R1A dissociation, Cy5-IP20 fluorescence polarization; scaled: DMSO 0%, 113 µM cGMP 100%. actives 0.083% (n = 340,000). P00514+P68181;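 active = percent activation above the mean of all tested compounds plus 3 SD, cut at about 19% in these data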;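 note: higher means more PKAc released from R1A so a rise in polarization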
# Neddylation inh: blocks human cullin neddylation; P61081+Q13564; TR-FRET cullin neddylation, biochemical; inhibition, % at 25 µM; actives 0.58% (n = 360,000); AID 651699; in the data active = inhibition above about 36%
# PKA-R2B act: activates the human PKA-R2B holoenzyme complex. PKA-R2B holoenzyme dissociation, Cy5-IP20 fluorescence polarization; R2B truncated from residue 108, S112A mutant; 0% DMSO only, 100% 113 µM cGMP. activation, % at 11.4 µM. actives 0.079% (n = 340,000);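 active = activation above a cutoff set at the mean over all compounds plus 3 SD, cut at about 18% in these data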;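 note: higher means more holoenzyme dissociation and a rise in polarization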
# Rpn11 block: Rpn11 (human) deubiquitinase inhibition; actives 0.59% (n = 360,000); O00487; calls only at 20 µM; human 26S proteasome, Ub4-pepOG fluorescence polarization; 20S core pre-blocked with epoxomicin;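 active = inhibition at 20 µM, scaled to each plate's controls, above about 33%, limit read from the data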
# Rpn11 inh conf: confirmation of human proteasome Rpn11 inhibitors; shares compounds with Rpn11 block; purified human 26S proteasome, Ub4-pepOG fluorescence polarization; proteasome pretreated with epoxomicin; inhibition, % at 20 µM; actives 29% (n = 1,900)
# MMP-2 inh: counter-screen for RPN11 inhibitors: inhibition of human MMP-2. shares compounds with Rpn11 block. recombinant MMP-2, FRET peptide cleavage fluorescence. inhibition, % at 20 µM. actives 4% (n = 1,900). AID 602330;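 note: human MMP-2 activated beforehand with APMA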
# Thrombin inh: counter-screen for RPN11 inhibitors: inhibition of bovine thrombin | actives 13% (n = 1,900) | shares compounds with Rpn11 block | inhibition, % at 20 µM | bovine thrombin cleavage of Ub4-pepOG, fluorescence polarization | AID 602333;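 active = mean inhibition at least 40% at 20 µM, or signal 3 deviations below plate average, so some actives read negative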;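 note: plate controls were thrombin with DMSO for no effect and buffer wells lacking thrombin for full effect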
# Target sequence (P00735 whole entry, looked up): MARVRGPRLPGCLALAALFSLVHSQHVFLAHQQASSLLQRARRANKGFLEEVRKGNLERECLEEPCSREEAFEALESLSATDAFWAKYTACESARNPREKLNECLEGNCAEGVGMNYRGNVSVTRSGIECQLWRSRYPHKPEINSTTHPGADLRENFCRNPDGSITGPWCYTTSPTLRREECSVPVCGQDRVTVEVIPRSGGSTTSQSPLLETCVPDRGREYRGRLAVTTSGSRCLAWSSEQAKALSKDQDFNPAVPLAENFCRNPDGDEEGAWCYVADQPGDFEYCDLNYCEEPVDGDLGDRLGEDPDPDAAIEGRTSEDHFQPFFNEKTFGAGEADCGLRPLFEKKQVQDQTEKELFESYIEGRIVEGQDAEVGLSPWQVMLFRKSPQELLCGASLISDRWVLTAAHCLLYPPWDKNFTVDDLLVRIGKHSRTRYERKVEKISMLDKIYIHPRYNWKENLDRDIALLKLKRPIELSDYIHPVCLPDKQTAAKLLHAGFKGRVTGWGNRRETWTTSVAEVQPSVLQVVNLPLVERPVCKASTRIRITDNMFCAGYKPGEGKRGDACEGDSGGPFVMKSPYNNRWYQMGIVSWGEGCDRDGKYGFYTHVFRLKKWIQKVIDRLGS
# * = called active by the depositor; i = inactive; nt = no result shown; + = active, no number. In the library only some 1.3% were active in any assay of this set; here they are far more common. Cut-off read from the data, not from the text of the source, unless noted: active = inhibition above about 40%; inactive = the rest.
SMILES,PKA-R1A act,Neddylation inh,PKA-R2B act,Rpn11 block,Rpn11 inh conf,MMP-2 inh,Thrombin inh
Clc1cccc(-c2nc3ccc(Br)cn3c2Cc2ccccc2)c1,nt,-86,nt,+,35,11,8
COc1cccc(-c2cc(=O)[nH][nH]2)c1,12,10,-15,i,nt,nt,nt
CCN(CC)CCOC(=O)c1ccc(N/C=C(/C#N)c2nc(-c3cc4ccccc4oc3=O)cs2)cc1,-2,22,-2,+,52*,i,60*
COc1cc2cc3c(N)c(C(=O)Nc4sc(C)c(C)c4C#N)sc3nc2cc1OC,-2,-1,1,+,48*,6,31
Cc1cc2c(=Cc3ccc(N(C)C)cc3)c3ccccc3n2[n+]1C,-3,-206,-2,+,135*,-11,145*
CC(=O)N(CCCN1CCOCC1)Cc1ccncc1,3,-1,5,+,-6,0,-10
COc1ccc(Cn2nnnc2CN(CCCN2CCOCC2)Cc2cc3cc(OC)ccc3[nH]c2=O)cc1,1,35,6,i,nt,nt,nt
O=C(Nc1nc(-c2nc3ccccc3s2)cs1)c1ccco1,3,4,3,+,140*,18,24
CC(C)(C)c1nc2ccccc2c2nnc(SCC(=O)Nc3nc4ccccc4s3)n12,-3,0,4,+,81*,-1,-2
CCCC(=O)Nc1cc(-c2nn(C)c(=O)c3ccccc23)ccc1N1CCCCC1,-8,37,-2,i,nt,nt,nt
Cc1ccc(-n2c(=O)c3cc4c(=O)n(-c5ccc(C)c(C)c5)c(=O)c4c(C(=O)c4ccc(C(=O)O)cc4)c3c2=O)cc1C,-12,-12,-2,+,4,11,39
COc1ccc(-c2csc(NCCc3nc4cc(Cl)c(N5CCCCC5)cc4n3CCOCCO)n2)cc1,-21,-8,-3,+,7,5,1
COc1ccc(NC(=O)/C=C/c2ccccc2)c([N+](=O)[O-])c1,7,-10,-12,i,nt,nt,nt
Cc1ccc(C(=O)N/C(=C/c2ccco2)C(=O)Nc2cccc(C)c2)cc1,-5,-5,-3,i,nt,nt,nt
Cc1ccc2ncccc2c1,1,-4,1,i,nt,nt,nt
COc1ccc(S(=O)(=O)N2CCN(C(=O)C3COc4ccccc4O3)CC2)cc1 (stereo not drawn),-10,3,0,+,65*,15,58*
Cc1ccc(S(=O)(=O)Nc2c(NC3CCCCC3)c3ccccc3oc2=O)cc1,7,38,3,i,nt,nt,nt
O=C(COc1ccc(/C=N/NC(=O)c2cc3ccccc3o2)cc1Cl)Nc1ccccc1,-4,nt,8,+,0,-62,-12
Cc1nn(-c2ccccc2)c(Cl)c1/C=C1\SC(=S)N(CCCCCC(=O)O)C1=O,-2,-28,13,i,nt,nt,nt
CCS(=O)(=O)C1=NN2C(=N)/C(=C\c3ccc(SCc4ccco4)o3)C(=O)N=C2S1,5,-28,11,+,122*,11,49*
CC(C)OC(=O)c1c(NC(=O)c2ccco2)sc2c1CCCCC2,-10,nt,-18,i,nt,nt,nt
COc1ccc(NC(=O)CN(C)C(=O)c2cc(-c3ccc(Cl)cc3)nc3ccccc23)cc1,-9,-12,3,i,nt,nt,nt
O=C(N/N=C/c1ccc([N+](=O)[O-])cc1)c1[nH]ncc1Br,-8,-18,-2,i,nt,nt,nt
O=C(COC(=O)CN1C(=O)c2ccccc2C1=O)NC1CCCC1,2,-10,-4,i,nt,nt,nt
O=C(NNC1=NC2(CCCC2)Cc2ccccc21)c1ccncc1,-7,0,-3,i,nt,nt,nt
SMILES,PKA-R1A act,Neddylation inh,PKA-R2B act,Rpn11 block,Rpn11 inh conf,MMP-2 inh,Thrombin inh
O=C(CCOc1ccccc1)NCC(c1ccco1)N1CCCCC1 (stereo not drawn),-4,3,-2,+,-9,-55,-4
CCCCCC(C)NC(=O)c1cc(S(=O)(=O)N2CCCCC2)ccc1N1CCOCC1 (stereo not drawn),-13,19,-2,i,nt,nt,nt
O=C(C[n+]1ccc(C(=O)N/N=C/c2ccc(O)cc2)cc1)c1ccccc1,2,-26,10,+,0,13,-14
COCCNC(=O)C/C(C)=N/NC(=O)C(=O)NC1CCCCC1,-4,-1,8,i,nt,nt,nt
CC(OC(=O)CCCN=C1NS(=O)(=O)c2ccccc21)C(=O)NC1CCCCC1C (stereo not drawn),-9,7,0,i,nt,nt,nt
CCCCOC(=O)c1ccc(NC(=O)C(CCS(C)(=O)=O)NC(C)=O)cc1 (stereo not drawn),-1,-10,0,+,-15,-38,-8
COc1ccc(CNC(=O)Cn2nc([N+](=O)[O-])c(Br)c2C)cc1OC,-4,-25,4,i,nt,nt,nt
O=S1(=O)N[C@@H](Cc2ccccc2)COc2cc(N3CC[C@H](O)C3)ccc21,nt,16,nt,nt,nt,nt,nt
CCOC(=O)c1sc2nc(CN3CCN(c4cccc(C(F)(F)F)c4)CC3)[nH]c(=O)c2c1C,4,-45,-1,+,29,-13,5
O=C(NCCCN1CCOCC1)c1cccc(NC(=O)c2ccccc2)c1,0,7,-2,+,-3,-18,-7
COc1ccc(C(C(=O)NCc2ccc(F)cc2)N(C(=O)c2csnn2)C2CC2)cc1 (stereo not drawn),8,4,6,i,nt,nt,nt
Cc1ccc(-c2nc(NC(=O)CSc3nnc4scc(-c5ccccc5)n34)ns2)cc1,-2,-67,3,+,7,-30,-2
CN(C)c1ccc(C(CNC(=O)c2ccco2)N2CCCC2)cc1 (stereo not drawn),-1,9,-6,i,nt,nt,nt
CCOC(=O)CN(c1ccccn1)S(=O)(=O)c1ccccc1,-3,nt,5,i,nt,nt,nt
CC(=O)OC[C@]1(OC(C)=O)C[C@@]23CC[C@H]4[C@@](C)(CCC[C@@]4(C)C(=O)O)[C@@H]2CC[C@@H]1C3,-1,-19,-8,i,nt,nt,nt
CCC1=[N+](CC(=O)c2ccc(C)cc2)CCn2cccc21,-4,15,2,+,3,18,-6
COc1ccc(C#Cc2ccc3c(c2)O[C@@H](CN(C)C(=O)Nc2cccc(OC)c2)[C@H](C)CN([C@@H](C)CO)S3(=O)=O)cc1,3,nt,-7,+,41*,-41,38
Cc1ccc(CSCC(=O)N(C)CC(=O)Nc2ccccc2C(F)(F)F)cc1,-5,5,1,i,nt,nt,nt
O=C(N/N=C/c1ccncc1)c1cccc(NC(=O)c2ccc(Cl)cc2)c1,-5,24,-7,+,47*,-1,0
Cc1ccc(C(=O)N=c2sccn2C)cc1C,-9,4,-7,i,nt,nt,nt
COc1cc(-c2cc(C(=O)OCC(=O)NC3CC3)c3ccccc3n2)cc(OC)c1OC,-5,2,5,i,nt,nt,nt
